Source: PubChem BioAssay (Tox21)
Records with an inconclusive call do not appear. The source made the active and inactive calls. Calls come from the whole dose curve.

Each compound was assayed against D(2) dopamine receptor (Homo sapiens) (UniProt P14416) (assay: Dopamine D2 receptor (DRD2) small molecule agonists, cell-based qHTS assay (AID 1963594; note: nearly all actives have a fitted effect of over 35% in size)). Conditions: HEK293-DRD2 cAMP HTRF, agonist mode, 30 min; series mostly up to 92.4 µM; activation: at the top concentration.
Description: National Center for Advancing Translational Sciences [NCATS]
Division of Preclinical Innovation [DPI]
U.S. Environmental Protection Agency [EPA]
National Institutes of Environmental Health Sciences [NIEHS]
National Toxicology Program [NTP]
U.S. Food and Drug Administration [FDA]
DRD2 is the D2 subtype of the dopamine receptor, which is coupled to Gi subtype of G protein-coupled receptor. This G protein-coupled receptor inhibits adenylyl cyclase activity. The DRD2-HEK293 cell line stably expressing D2 dopamine receptor can be used for screening agonists and antagonists of interactions between D2 and its ligands. The Hek293-DRD2 cAMP assay is based on HTRF technology. It measures changes of cAMP accumulation in response to Gi coupled GPCR activation or inhibition.
Tox21 Assay Protocol Summary:
DRD2-Hek293 cells were dispensed at 600 cells/3uL/well in 1536-well white plates using a Multidrop Dispenser. After the assay plates were incubated at a 37 C/5% CO2 incubator for 24 h, 1 uL of Ro20-1724 at final concentration of 0.1 mM was transferred to the assay plate by a Flying Reagent Dispenser. Following Ro20-1724 addition, 23 nL of compound dissolved in DMSO, positive controls or DMSO only was added to the assay plates via Wako pintool station. The assay plates were incubated at room temperature for 10 min. Next, 1 uL of NKH477 at 200nM was added into the plates. After the assay plates were incubated at room temperature for an additional 30 min, 2.5 ul/well of cAMP-d2 and 2.5 ul/well of anti-cAMP-cryptate were added respectively into the assay plates using a Flying Reagent Dispenser. The plates were incubated at room temperature for 1 h. The fluorescence intensity in the plates was measured at 340 nm excitation and 665 & 620 nm emission by an Envision plate reader.
% is set by controls: 0 for no effect and ±100 for the full control effect; potency is the fitted concentration of half-maximal effect.

D(2) dopamine receptor (Homo sapiens), sequence (P14416 whole entry, looked up): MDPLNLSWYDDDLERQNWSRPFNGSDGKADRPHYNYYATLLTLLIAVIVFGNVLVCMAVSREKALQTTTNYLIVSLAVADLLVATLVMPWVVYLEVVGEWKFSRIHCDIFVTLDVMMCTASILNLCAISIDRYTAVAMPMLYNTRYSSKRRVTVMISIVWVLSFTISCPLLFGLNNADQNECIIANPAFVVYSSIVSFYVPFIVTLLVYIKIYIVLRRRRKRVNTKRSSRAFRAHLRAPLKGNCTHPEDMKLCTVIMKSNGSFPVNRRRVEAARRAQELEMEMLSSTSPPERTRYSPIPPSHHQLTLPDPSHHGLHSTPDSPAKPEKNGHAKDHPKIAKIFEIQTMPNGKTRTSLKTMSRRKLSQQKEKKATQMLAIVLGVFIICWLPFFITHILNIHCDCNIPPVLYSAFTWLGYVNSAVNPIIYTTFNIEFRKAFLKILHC

Which “activation” value does the source give for CCCOC(=O)c1ccc(C(=O)OCCC)nc1 here?
Its value is 2.31% (inactive).

How did the “activation” value turn out when CS(=O)(=O)c1ccc(-c2cn3ccccc3n2)cc1 was run?
The value was 6.62% [at 42.5 µM] (inactive).

How did the “activation” value turn out when CCOC(=O)[C@H](CCc1ccccc1)N[C@@H](C)C(=O)N(CC(=O)O)C1Cc2ccccc2C1 was run?
The value was 5.64% [at 42.5 µM] (inactive).

For Oc1ccc(C(O)CNCCCCCCNCC(O)c2ccc(O)c(O)c2)cc1O (stereo not given), which “activation” value is on record?
Its value is -1.97% [at 42.5 µM] (inactive).

How did the “activation” value turn out when C=CN1CCCCCC1=O was run?
Its value is 2.41% (inactive).

How did the “activation” value turn out when CCCCOc1ccc(C(=O)CCN2CCCCC2)cc1 was run?
The value was 6.95% [at 42.5 µM] (inactive).

For CCCCOCCOC(=O)COc1cc(Cl)c(Cl)cc1Cl, which “activation” value is on record?
Its value is 5.73% (inactive).

Which “activation” value does the source give for OCCN(CCO)CCN(CCO)CCO here?
The value was 1.07% (inactive).

CCOC(=O)CC(C)O (stereo not given) was tested. Which “activation” value did it give?
Its value is -0.0718% (inactive).

With Brc1ccccn1 as the compound, how does the “activation” value read?
The value was 2.34% (inactive).

How did the “activation” value turn out when CN1CCN(N)CC1 was run?
The value was -8.01% [at 42.5 µM] (inactive).

With CC[C@H]1OC(=O)[C@H](C)[C@@H](O[C@H]2C[C@@](C)(OC)[C@@H](O)[C@H](C)O2)[C@H](C)[C@@H](O[C@@H]2O[C@H](C)C[C@H](N(C)C)[C@H]2O)[C@](C)(O)C[C@@H](C)C(=O)[C@H](C)[C@@H](O)[C@]1(C)O as the compound, how does the “activation” value read?
Its value is 5.92% [at 42.5 µM] (inactive).

For CC(C)COC(=O)COc1cc(Cl)c(Cl)cc1Cl, which “activation” value is on record?
The value was 2.29% (inactive).

With CS(=O)(=O)c1ccc([C@@H](C[C@H]2CCC(=O)C2)C(=O)Nc2cnccn2)cc1Cl as the compound, how does the “activation” value read?
The value was -5.35% (inactive).

Which “activation” value does the source give for O=C1C(=O)c2ccccc2C(O)=C1C1CCC(c2ccc(Cl)cc2)CC1 (stereo not given) here?
The value was 5.33% [at 42.5 µM] (inactive).

How did the “activation” value turn out when N#Cc1ccc(C/C(=N/NC(=O)Nc2ccc(OC(F)(F)F)cc2)c2cccc(C(F)(F)F)c2)cc1 was run?
Its value is 3.68% (inactive).

With CCCCOCC(C)O (stereo not given) as the compound, how does the “activation” value read?
Its value is 12.6% (inactive).

With CCC(C)c1cc([N+](=O)[O-])cc([N+](=O)[O-])c1OC(=O)OC(C)C (stereo not given) as the compound, how does the “activation” value read?
The value was -7.64% (inactive).

Cc1ccc2sc3cccc(C)c3c2c1 was tested. Which “activation” value did it give?
The value was -3.42% (inactive).

For Nc1ncnc2c1ncn2[C@H]1CC[C@@H](CO)O1, which “activation” value is on record?
Its value is -0.801% (inactive).

For O=C1c2ccccc2C(=O)N1CCl, which “activation” value is on record?
Its value is -0.374% (inactive).

How did the “activation” value turn out when CCCCCOC(=O)CCCC was run?
The value was -10.6% (inactive).

How did the “activation” value turn out when CC(C)(C)c1cccc(O)c1 was run?
Its value is 0.367% (inactive).

With CCN(CC)c1ccc2c(-c3ccc(S(=O)(=O)O)cc3S(=O)(=O)[O-])c3ccc(=[N+](CC)CC)cc-3oc2c1 as the compound, how does the Potency read?
Its Potency is 24.5 µM (active).

How did the “activation” value turn out when CC1=C(CC=O)C(C)(C)CCC1 was run?
The value was -6.38% (inactive).

How did the “activation” value turn out when CCCCCCCCC=O was run?
The value was -1.72% (inactive).

O=c1cccccc1O was tested. Which “activation” value did it give?
Its value is -3.08% (inactive).

With OCC(F)(F)F as the compound, how does the “activation” value read?
The value was 1.07% (inactive).

For C=CC/C=C/C, which “activation” value is on record?
The value was -0.632% (inactive).

CC(C)CCCC(C)(C)O was tested. Which “activation” value did it give?
The value was -0.758% (inactive).

Which “activation” value does the source give for C=CCOc1c(Br)cc(C(C)(C)c2cc(Br)c(OCC=C)c(Br)c2)cc1Br here?
The value was -0.639% [at 42.5 µM] (inactive).

O=CN1CCCCC1 was tested. Which “activation” value did it give?
Its value is 1.71% (inactive).

How did the “activation” value turn out when CCC(=O)Oc1ccc2c(c1)CC[C@@H]1[C@@H]2CC[C@@]2(C)[C@H]1C[C@@H](OC(=O)CC)[C@@H]2OC(=O)CC was run?
The value was -9.81% [at 42.5 µM] (inactive).

For CCCN(CCC)CCc1cccc2c1CC(=O)N2, which Potency is on record?
The Potency was 0.0619 µM (active).

Nc1ccc(C(=O)OCC(O)CO)cc1 (stereo not given) was tested. Which “activation” value did it give?
The value was -4.62% [at 42.5 µM] (inactive).

For CCCCCCCCCCCC(=O)NCCCN(C)C, which “activation” value is on record?
The value was 1.94% (inactive).

Which “activation” value does the source give for CCCC(=O)OCOC(=O)C1=C(C)NC(C)=C(C(=O)OC)C1c1cccc(Cl)c1Cl (stereo not given) here?
The value was -0.602% [at 42.5 µM] (inactive).

How did the “activation” value turn out when CCOC(=O)c1ccc(NC(=O)CN2CCCCC2)cc1 was run?
The value was -17.4% [at 42.5 µM] (inactive).

For CC(=O)OCC(=O)[C@@]1(OC(C)=O)[C@@H](C)C[C@H]2[C@@H]3C[C@H](F)C4=CC(=O)C=C[C@]4(C)[C@@]3(F)[C@@H](O)C[C@@]21C, which “activation” value is on record?
The value was 10.7% [at 42.5 µM] (inactive).

How did the “activation” value turn out when CCCCN(CCCC)C(=O)N(CCCC)CCCC was run?
The value was 4.73% (inactive).
